Screening data as filed in PubChem.
TcdB inh – TcdB glycohydrolase inhibitors, primary screen, biochemical, single point, plate reader; TcdB glycohydrolase enzymatic assay; inhibition, % at 9.99 µM; actives 0.24% (n = 350,000); AID 652162, 2013; Toxin B (Clostridioides difficile), P18177; in the data active = inhibition above about 10%
VHR inh abs – VHR1 phosphatase inhibitors, primary screen, biochemical, absorbance, uHTS | Dual specificity protein phosphatase 3 (Homo sapiens), P51452 | recombinant VHR phosphatase, pNPP absorbance | inhibition, % at 13.3 µM | actives 0.52% (n = 290,000) | AID 1654, 2009; in the data active = inhibition above about 50%
Target sequence (P51452 whole entry, looked up): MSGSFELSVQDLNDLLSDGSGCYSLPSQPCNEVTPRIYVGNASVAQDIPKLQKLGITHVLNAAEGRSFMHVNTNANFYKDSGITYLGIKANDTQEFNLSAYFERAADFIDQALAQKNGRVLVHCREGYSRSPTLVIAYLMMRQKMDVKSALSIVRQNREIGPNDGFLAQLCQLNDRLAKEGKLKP
Vc quorum ag – inducers of Vibrio cholerae quorum light production without autoinducers, primary screen, BH1578 luxS cqsA deficient, single point; V. cholerae BH1578 lux reporter, luminescence, 6 h; activation, % at 18.7 µM; actives 0.16% (n = 350,000); in the data active = activation mostly above about 9.7%, no sharp cut-off
SSB-PriA inh – inhibitors of Klebsiella pneumoniae PriA binding to SSB C-terminal tail, primary screen, biochemical, AlphaScreen; actives 0.6% (n = 430,000); PriA–SSB C-terminal tail interaction (Klebsiella pneumoniae); AlphaScreen SSBct-PriA binding, biotinylated peptide; inhibition, % at 33 µM; in the data active = inhibition mostly above about 37%, no sharp cut-off; inactive = mostly below about 20%
PrPC surface inh – inhibitors of human cell surface prion protein PrPC, primary screen, cell-based, TR-FRET | actives 0.43% (n = 370,000) | inhibition, % at 13.8 µM | Major prion protein (Homo sapiens), P04156 | TR-FRET read-out; in the data active = inhibition above about 24%
CCHF vOTU inh-1 – CCHFV vOTU protease inhibitors, primary screen, biochemical, Pep-AMC substrate, fluorescence; Crimean-Congo hemorrhagic fever virus L polyprotein viral ovarian tumor (vOTU) protease …; AID 651958, 2012; inhibition, % at 11.5 µM; actives 0.55% (n = 370,000)
CCHF vOTU inh-2 – CCHFV vOTU protease inhibitors, confirmation, biochemical, Pep-AMC substrate, fluorescence | Recombinant CCHFV vOTU | shares compounds with CCHF vOTU inh-1 | AID 686976, 2013 | actives 17% (n = 1,900) | inhibition, % at 11.5 µM
Numbers stand for hits. Only some compounds are listed: those with a hit (about 1.5% of all), similar ones and a draw of the others. Cut-off read from the data, not from the text of the source, unless noted: active = inhibition above about 30%; inactive = the rest.

How did Cn1ccc2c(N3CCCC3)cc3c(c21)C1CCC3O1 (centres undefined) do in these assays?
TcdB inh: inactive; PrPC surface inh: inactive; CCHF vOTU inh-1: 38.4; CCHF vOTU inh-2: inactive

How did Cc1ccc([C@@H]2CC(=O)[C@@H]3CN(S(=O)(=O)c4ccc(C)cc4)[C@H](c4ccc(Cl)cc4)C[C@@H]3N2S(=O)(=O)c2ccc(Cl)cc2)cc1 do in these assays?
TcdB inh: inactive; Vc quorum ag: inactive; PrPC surface inh: inactive; CCHF vOTU inh-1: 31; CCHF vOTU inh-2: inactive

Results for CSC1=N/C(=C\c2ccc(C)o2)C(=O)S1 ?
VHR inh abs: inactive; Vc quorum ag: inactive; SSB-PriA inh: inactive; PrPC surface inh: inactive; CCHF vOTU inh-1: 30; CCHF vOTU inh-2: inactive

Results for CN1CCN(S(=O)(=O)c2ccc(NC(=O)COc3ccc(Br)cc3)cc2)CC1 ?
SSB-PriA inh: inactive

What do the screens show for `CCn1nc(/C=C/c2ccccc2)nc2c(=O)n(C)c(=O)nc1-2`?
TcdB inh: inactive; Vc quorum ag: inactive; SSB-PriA inh: inactive; PrPC surface inh: inactive; CCHF vOTU inh-1: 124; CCHF vOTU inh-2: 107

Results for CC1CN(Cc2ccccc2)C(=S)N(c2ccccc2)C1=O (centres undefined) ?
TcdB inh: inactive; Vc quorum ag: inactive; SSB-PriA inh: inactive; PrPC surface inh: inactive; CCHF vOTU inh-1: 32.0; CCHF vOTU inh-2: inactive

Results for Cc1ccc(N(C(=O)CCC(=O)Nc2cc(C)on2)C(C(=O)NC2CCCC2)c2ccccc2)cc1 (centres undefined) ?
TcdB inh: inactive; VHR inh abs: inactive; Vc quorum ag: inactive; SSB-PriA inh: inactive; PrPC surface inh: inactive; CCHF vOTU inh-1: inactive

What do the screens show for `CN1CCN(C(=O)c2cc3ccccc3[nH]2)CC1`?
TcdB inh: inactive; VHR inh abs: inactive; Vc quorum ag: inactive; SSB-PriA inh: inactive; PrPC surface inh: inactive; CCHF vOTU inh-1: inactive

What do the screens show for `O=C1Nc2cc(C(=O)NCC3CCCO3)ccc2S/C1=C/c1ccccc1F` (centres undefined)?
TcdB inh: inactive; VHR inh abs: 54; Vc quorum ag: inactive; SSB-PriA inh: inactive; PrPC surface inh: inactive; CCHF vOTU inh-1: 31; CCHF vOTU inh-2: inactive

What do the screens show for `CCOc1ccc(-c2csc(/C(C#N)=C/C(Br)=C\c3ccccc3)n2)cc1`?
SSB-PriA inh: inactive

What do the screens show for `Cc1cc(S(=O)(=O)NCCOc2ccc3nnc(-c4cccc(F)c4)n3n2)ccc1F`?
SSB-PriA inh: inactive

What do the screens show for `CC(C)C[C@H](NC(=O)c1[nH]cnc1C(=O)N[C@@H](Cc1ccccc1)C(=O)OCc1ccccc1)C(=O)OC(C)(C)C`?
TcdB inh: inactive; VHR inh abs: inactive; Vc quorum ag: inactive; SSB-PriA inh: inactive; PrPC surface inh: inactive; CCHF vOTU inh-1: 29.9; CCHF vOTU inh-2: inactive

How did COc1cccc(-c2cc(NC=O)c3ncc(-c4cccc(C(=O)N(C)C)c4)n3c2)c1 do in these assays?
TcdB inh: inactive; Vc quorum ag: inactive; PrPC surface inh: inactive; CCHF vOTU inh-1: 31; CCHF vOTU inh-2: inactive

How did COCCN1C=C2C(=O)C(C)(OC(=O)C3CCCC3)C(=O)C(c3ccccc3)=C2C=C1CCCC(=O)OC (centres undefined) do in these assays?
TcdB inh: inactive; VHR inh abs: inactive; Vc quorum ag: inactive; SSB-PriA inh: inactive; PrPC surface inh: inactive; CCHF vOTU inh-1: 34; CCHF vOTU inh-2: 39

What do the screens show for `COc1ccc(C(=O)NC(C)c2nnc(SCC(=O)NC3CCCCC3)n2C)cc1` (centres undefined)?
TcdB inh: inactive; VHR inh abs: inactive; Vc quorum ag: inactive; SSB-PriA inh: inactive; PrPC surface inh: inactive; CCHF vOTU inh-1: inactive

Results for Cc1ccc([C@@H]2CC=C(C(=O)O)[C@H](c3ccc(Cl)cc3)N2S(=O)(=O)c2ccc(C)cc2)cc1 ?
TcdB inh: inactive; Vc quorum ag: inactive; SSB-PriA inh: inactive; PrPC surface inh: inactive; CCHF vOTU inh-1: inactive

Results for CC(C)c1cc(NN)n2ncc(-c3ccccc3)c2n1 ?
SSB-PriA inh: inactive

What do the screens show for `COc1ccc(O)c(C(c2c(C)[nH][nH]c2=O)c2c(C)[nH][nH]c2=O)c1`?
TcdB inh: inactive; VHR inh abs: inactive; Vc quorum ag: inactive; SSB-PriA inh: inactive; PrPC surface inh: inactive; CCHF vOTU inh-1: 84; CCHF vOTU inh-2: inactive
